# Experimental data published in the supplement of paper PMC3545927.
# This is one part of the list. No count for the full screen is at hand.
# Target: furin, P09958
# Test: furin cleavage Z-score vs untreated control; higher = more cleavage, active = 3.5 or more, inactive = 1 or less, 8 variable residues between constant flanks
# In short: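 Abundance of DNA freed from bead-bound 8-mer peptide–cDNA fusions by purified furin was measured as sequencing read counts after PCR adapter tagging. Cutting ran 7.5, 15 or 30 min in 0.01 ml of 50 mM HEPES pH 7.5 with CaCl2 and NaCl at 1:10 enzyme:substrate. The cleavage Z-score expresses these log counts against furin-free reactions after lowess adjustment and median absolute deviation scaling.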
# Sequence of furin, P09958 (P09958 whole entry): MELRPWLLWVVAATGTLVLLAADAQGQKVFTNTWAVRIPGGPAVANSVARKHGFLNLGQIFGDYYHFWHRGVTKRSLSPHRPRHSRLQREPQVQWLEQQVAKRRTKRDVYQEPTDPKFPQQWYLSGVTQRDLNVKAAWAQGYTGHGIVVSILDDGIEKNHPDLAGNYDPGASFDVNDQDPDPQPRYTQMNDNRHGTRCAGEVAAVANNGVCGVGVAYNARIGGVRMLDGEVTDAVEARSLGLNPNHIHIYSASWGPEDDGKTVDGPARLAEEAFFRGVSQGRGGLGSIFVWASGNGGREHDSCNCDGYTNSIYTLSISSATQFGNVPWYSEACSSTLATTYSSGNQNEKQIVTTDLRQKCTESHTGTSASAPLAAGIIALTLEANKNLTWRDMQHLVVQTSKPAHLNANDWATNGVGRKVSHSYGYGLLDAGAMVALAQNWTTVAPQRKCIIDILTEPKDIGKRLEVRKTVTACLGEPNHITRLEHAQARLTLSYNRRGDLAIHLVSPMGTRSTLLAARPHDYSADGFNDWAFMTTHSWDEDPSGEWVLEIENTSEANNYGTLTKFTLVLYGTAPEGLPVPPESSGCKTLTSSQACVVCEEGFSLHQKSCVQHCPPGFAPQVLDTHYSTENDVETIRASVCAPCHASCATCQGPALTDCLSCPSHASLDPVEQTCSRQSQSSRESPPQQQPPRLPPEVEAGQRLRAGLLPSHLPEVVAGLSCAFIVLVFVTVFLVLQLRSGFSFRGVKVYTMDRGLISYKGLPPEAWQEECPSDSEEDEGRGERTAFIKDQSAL
Sequence,furin cleavage Z-score (7.5 min),furin cleavage Z-score (15 min),furin cleavage Z-score (30 min)
CATTPCSGSHAGNASASA [HC1935],-1.54 (inactive),-0.464 (inactive),-0.211 (inactive)
CAAFSLHSYSAGNASASA [HC1606],0.00727 (inactive),-0.749 (inactive),-0.113 (inactive)
CAQTPCSGSWAGNASASA [HC1842],-1.2 (inactive),-0.187 (inactive),-0.763 (inactive)
CACQQRFKRKAGNASASA [FS-1516],9.6 (active),8.5 (active),7.56 (active)
CARVSRSVRKAGNASASA [FS-293],2.18,4.8 (active),5.93 (active)
CAAAFRFKRKAGNASASA [FS-1109],9.75 (active),11.5 (active),9.51 (active)
CARVSRLAGRAGNASASA [FS-3126],-0.719 (inactive),-0.0593 (inactive),-1.13 (inactive)
CARVLRSDGKAGNASASA [FS-2102],1.54,-0.134 (inactive),1.59
CARFGRFWKKAGNASASA [FS-2921],-0.769 (inactive),0.759 (inactive),-0.706 (inactive)
CADVFVLNNTAGNASASA [HC428],0.596 (inactive),0.292 (inactive),1.32
CAEFVTSTWVAGNASASA [HC2167],0.46 (inactive),-0.556 (inactive),1.32
CASTRCSAHLAGNASASA [HC2513],-0.269 (inactive),0.477 (inactive),0.507 (inactive)
CAADVVDGAGAGNASASA [CS8],0.136 (inactive),0.768 (inactive),-0.146 (inactive)
CAGWIRSRKAAGNASASA [FS-1529],-0.333 (inactive),0.0867 (inactive),1.14
CAGPQRQKKAAGNASASA [FS-1201],-1.12 (inactive),-0.885 (inactive),1.12
CATVSSEANAAGNASASA [HC1364],-0.827 (inactive),-1.5 (inactive),-0.39 (inactive)
CAGPSRFRKAAGNASASA [FS-162],5.12 (active),5.93 (active),5.05 (active)
CAWPHRSRKAAGNASASA [FS-574],0.887 (inactive),1.32,-0.0044 (inactive)
CATVSRFRKAAGNASASA [FS-731],4.07 (active),6.77 (active),7.8 (active)
CAEVVLSTWVAGNASASA [HC124],-1.79 (inactive),0.00773 (inactive),-0.313 (inactive)
CATPLPAPNYAGNASASA [HC1196],-2.54 (inactive),-0.301 (inactive),-1.86 (inactive)
CAAPAVQTNWAGNASASA [HC1034],0.577 (inactive),-0.967 (inactive),-0.703 (inactive)
CASFSIFLLAAGNASASA [HC247],0.168 (inactive),-0.433 (inactive),-0.472 (inactive)
CARALRSATQAGNASASA [FS-3182],-0.644 (inactive),-0.755 (inactive),1.8
CARKLRDVLQAGNASASA [FS-2215],2.04,4.73 (active),4.95 (active)
CARKLRSLEQAGNASASA [FS-3193],8.09 (active),8.14 (active),8.28 (active)
CARLSRDSLQAGNASASA [FS-2998],-0.269 (inactive),-1.05 (inactive),1.09
CARKLRGETVAGNASASA [FS-2969],-1.81 (inactive),-0.954 (inactive),-0.18 (inactive)
CARDRRRLEQAGNASASA [FS-2483],-1.86 (inactive),0.963 (inactive),-0.511 (inactive)
